FLuc counter = qHTS profiling assay for firefly luciferase inhibitor/activator using purifed enzyme and Km concentrations of substrates (counterscreen for miR-21 project) | Luciferin 4-monooxygenase (Photinus pyralis), P08659 | 360,000 compounds, 6.9% hits | AID 588342, 2011 | Potency, µM (series often up to 57.5 µM), actives largely listed as inhibitors | purified FLuc, Km substrates, luminescence inhibition; note: nearly all actives have a fitted effect of over 55% in size
Target sequence (P08659 whole entry, looked up): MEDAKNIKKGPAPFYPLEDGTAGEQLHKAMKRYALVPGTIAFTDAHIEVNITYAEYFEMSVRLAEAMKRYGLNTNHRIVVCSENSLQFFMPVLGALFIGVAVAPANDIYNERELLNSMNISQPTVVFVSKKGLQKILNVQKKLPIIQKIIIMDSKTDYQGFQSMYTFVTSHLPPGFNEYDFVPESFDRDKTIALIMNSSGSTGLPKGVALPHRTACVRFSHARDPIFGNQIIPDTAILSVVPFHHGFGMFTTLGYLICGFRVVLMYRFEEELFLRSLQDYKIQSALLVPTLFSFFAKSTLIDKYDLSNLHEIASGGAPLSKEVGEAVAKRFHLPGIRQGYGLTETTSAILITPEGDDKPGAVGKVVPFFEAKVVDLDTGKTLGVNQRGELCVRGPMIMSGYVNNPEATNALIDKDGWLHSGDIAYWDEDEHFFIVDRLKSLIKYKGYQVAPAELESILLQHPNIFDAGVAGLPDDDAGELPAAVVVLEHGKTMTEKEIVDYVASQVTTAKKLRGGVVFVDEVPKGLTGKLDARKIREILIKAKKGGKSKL
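Biochemical qHTS of compounds, final roughly 60 µM downward over six points, against 10 nM purified firefly luciferase using Km concentrations of substrates (10 uM D-luciferin, 10 uM ATP) in Tris acetate pH 7.5 buffer; luminescence output.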
NPC1 prom act = qHTS Assay for NPC1 Promoter Activators | Huh7 NPC1 promoter luciferase reporter, 24 h | Potency, µM (highest dose often 9.22 µM), actives largely listed as activators | 320,000 compounds, 2.4% hits | AID 485313, 2010; note: nearly all actives have a fitted effect of over 60% in size
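Luciferase expression driven by the NPC1 promoter was measured in stably transfected Huh7 cells after a 24 h compound incubation, using a luciferase reagent and a luminescence read.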
Rab9 prom act = qHTS Assay for Rab9 Promoter Activators; Potency, µM (series often up to 9.22 µM), most hits filed as activators; 320,000 compounds, 2.8% hits; Huh7 Rab9 promoter-luciferase reporter, luminescence, 24 h; AID 485297, 2010; note: nearly all actives have a fitted effect of over 60% in size
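Cells were plated at 1500 per well in reduced-serum medium with 10% FBS and left 2 h. Compound in DMSO was then added for 24 h at 37 °C. Reporter signal was read by luminescence after 10 min with luciferase detection reagent.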
ELG1 genotox = qHTS screen for small molecules that induce genotoxicity in human embryonic kidney (HEK293T) cells expressing luciferase-tagged ELG1; Potency, µM (highest dose often 46 µM), usual class: activators; HEK293T ELG1-luciferase reporter, luminescence, 16 h; 330,000 compounds, 1.3% hits; note: nearly all actives have a fitted effect of over 60% in size
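Screening used a luciferase reporter fused to human ELG1 in HEK293T cells. Luminescence was read on a CCD plate imager after 16 hr exposure and 30 min ONE-Glo incubation.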
SMN2 splice up = qHTS Assay for Enhancers of SMN2 Splice Variant Expression; 210,000 compounds, 2.8% hits; Potency, µM (top dose mostly 46.1 µM), most hits filed as activators; HEK293 SMN2-luciferase splicing reporter, luminescence, 30-36 h; AID 1458, 2008; note: nearly all actives have a fitted effect of over 55% in size
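qHTS luciferase splicing reporter: luminescence rises when SMN2 exon 7 is included in transfected HEK293 cells. Compound exposure lasted 30-36 h at 37C, with 4.5 mM final sodium butyrate as control, followed by a ONE-Glo read.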
ELG1 DNA repair = qHTS screen for small molecules that inhibit ELG1-dependent DNA repair in human embryonic kidney (HEK293T) cells expressing luciferase-tagged ELG1; HEK293T ELG1-luciferase reporter, luminescence, 16 h; DNA damage induced by 5-fluorouridine; 330,000 compounds, 2.3% hits; AID 504467, 2011; Potency, µM (doses to about 46.1 µM), most hits filed as inhibitors; note: nearly all actives have a fitted effect of over 55% in size
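Overnight (16 hr) co-exposure of 2,000 cells/well to 5-fluorouridine and compound at 37 °C preceded detection. Luciferase was quantified via ONE-Glo luminescence; loss of signal denotes inhibition.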
Hits are given with their value; – = inactive; ? = inconclusive; · = not tested or not shown; [ ] = dose if it differs, or a comment. This is a sample that favours compounds with a hit; in the whole collection about 9.2% have one here. Calls come from the whole dose curve; as a rule, active = well fitted curve in the direction sought with a large enough effect; inconclusive = small, poorly fitted or top-dose-only effect, or another doubt; inactive = no such curve, though single readings can be large; an effect the other way counts as inactive or inconclusive.

SMILES | FLuc counter | NPC1 prom act | Rab9 prom act | ELG1 genotox | SMN2 splice up | ELG1 DNA repair
Cc1cccc(NC(=O)C(=O)NCC(c2cccnc2)N2CCc3ccccc32)c1C (stereo not given) | – | · | · | · | · | ·
Cc1cc(C(=O)N/N=C2\CC(=O)c3ccccc32)c(C)n1-c1ccc(F)cc1 | 8.49µM | – | ? | – | · | ?
Cc1csc(NC(=O)c2cc3c(s2)CCC3)n1 | 0.85µM | 0.63µM | ? | ? | 0.79µM | ?
CCC(C)Nc1ncnc2c1cnn2-c1ccc(F)cc1 (stereo not given) | 6.7µM | · | · | · | · | ·
COCCNC(=O)c1cc2sccc2n1C | – | – | – | – | · | –
Cc1cccc(-n2c(CCCN3C(=O)c4ccccc4C3=O)nc3ccccc3c2=O)n1 | – | – | – | 23µM | – | –
CCOC(=O)C1CCCN(S(=O)(=O)c2cc(-c3onc(C)c3C)ccc2OC)C1 (stereo not given) | – | · | · | · | · | ·
COc1ccc(CCNc2nc(-c3ccc(OC)c(OC)c3)cc(C(F)(F)F)n2)cc1OC | – | · | · | · | – | ·
O=C(N/N=C/c1ccc(Cl)s1)C(O)c1ccccc1 (stereo not given) | – | – | – | – | · | –
COc1ccc2c(c1)NC(=O)CC(c1ccccc1)=N2 | ? | ? | – | 16µM | – | ?
Cc1nc2oc3ccc(F)cc3c(=O)c2cc1C(=O)O | ? | – | – | – | · | ?
CC1(C)CC2CC(C)(CN2/C=N/c2sc3c(c2C#N)CC(C)(C)NC3(C)C)C1 (stereo not given) | – | – | – | – | · | 23.1µM
O=C(NNc1nc2ccccc2s1)Nc1ccccc1 | ? | 3.16µM | ? | ? | 14.1µM | ?
O=C(Nc1nc2cc3c(cc2s1)OCCO3)c1cccs1 | 0.21µM | ? | 0.11µM | 0.41µM | · | ?
Cc1ccc(CSCc2nnc(SCC(=O)N3CCN(c4ccccc4)CC3)n2C)cc1 | – | – | – | – | – | 23.1µM
c1ccc(Oc2ccc3ccccc3n2)cc1 | 16.9µM | – | – | ? | – | ?
Cc1ccc2nc(N(CCCN(C)C)C(=O)c3ccc4ncsc4c3)sc2c1 | 17µM | ? | 4µM | ? | · | ?
O=S(=O)(Nc1cc(Sc2cccc3cccnc23)c(O)c2ccccc12)c1ccc(F)cc1 | ? | – | – | – | – | 9.2µM
CS(=O)(=O)c1ncc(N(Cc2ccco2)Cc2cccs2)c(C(=O)Nc2ccccc2F)n1 | – | · | · | · | · | ·
O=C(NCCCN1CCCC1=O)c1cc(-c2ccc(F)cc2)nc2ccccc12 | · | · | · | – | · | 18.3µM
CCOc1ccc(NC(=S)NCc2nc3ccccc3[nH]2)cc1 | – | – | – | – | – | –
CN(C)c1ccc(-c2cc(O)c3ncccc3c2)cc1 | 15µM | – | – | 16µM | · | ?
O=C(NC(=O)c1ccccc1)Nc1ccc(Cl)cn1 | 2.1µM | 0.63µM | 1µM | 1.5µM | · | ?
COC(=O)c1ccc(COC(=O)c2ccccc2OC)cc1 | 19µM | – | – | – | – | ?
Nc1cc(C(=O)OCC(=O)N2CCOCC2)ccc1Cl | ? | – | ? | ? | · | ?
SMILES | FLuc counter | NPC1 prom act | Rab9 prom act | ELG1 genotox | SMN2 splice up | ELG1 DNA repair
CCN(CC(=O)Nc1cccc(C(C)=O)c1)S(=O)(=O)c1ccccc1 | – | – | – | – | · | –
N#C/C(=C(/O)c1cccs1)c1nc2ccccc2[nH]1 | ? | ? | ? | – | · | –
Cc1ccc(S(=O)(=O)NCC(=O)OCC(=O)N2CC(C)OC(C)C2)cc1 (stereo not given) | · | · | · | – | · | –
CN(C(=O)c1ccc(NC(=O)C2CCN(C(=O)OC(C)(C)C)CC2)cc1)C1CCC1 | · | · | · | – | · | ?
CCOc1ccc(CN2CCN(C(=O)c3ccccc3)CC2)cc1 | – | – | – | – | – | 9.2µM
COCCn1c(C)cc(C(=O)CSc2nnc(C)s2)c1C | 1.7µM | · | · | · | – | ·
O=C(O)[C@@H]1CS[C@@]2(CCCN(Cc3ccccc3)C2)N1 | · | · | · | · | –[9.22 µM] | ·
COc1ccc(CNCCCSc2nnnn2-c2ccccc2)cc1 | – | · | · | · | · | ·
CC1=NN(c2ccccc2)C(=O)/C1=C\c1c(C)[nH]n(-c2ccccc2)c1=O | ? | – | – | – | – | –
Cc1ccc(C(=O)CSC2=C(C#N)C(c3ccco3)C3=C(CCCC3=O)N2)cc1 (stereo not given) | – | – | – | – | – | 6.5µM
O=C(NCc1ccccn1)Nc1cccc(F)c1 | – | – | – | – | · | ?
CCCCC(=O)OCc1nc2ccccc2s1 | 21.3µM | – | – | – | – | ?
CC(=O)C1=C(C)NC(SCC(=O)c2ccc(F)cc2)=C(C#N)C1c1ccco1 (stereo not given) | – | – | – | – | – | ?
COc1cc(OC)cc(-c2nc3n(n2)C(c2ccccc2F)C(C(=O)Nc2cccnc2)=C(C)N3)c1 (stereo not given) | – | · | · | · | – | ·
Cc1cc(-c2csc(Nc3ccccn3)n2)ccc1F | 1.7µM | 1.4µM | 1.6µM | ? | · | ?
CC(NC(=O)c1ccc(Nc2nc3ccccc3n3nnnc23)cc1)c1ccccc1 (stereo not given) | – | · | · | · | – | ·
CCOC(=O)C1(Cc2ccccc2C)CCCN(C(=O)c2ccccn2)C1 (stereo not given) | ? | – | – | – | · | ?
Cc1ccc(NC(=O)/C(C#N)=C(\N)C(Cl)(Cl)Cl)nc1 | 2.1µM | ? | ? | ? | · | ?
CCCc1cc(C(=O)Nc2ccc(OC)cc2[N+](=O)[O-])cs1 | 12µM | – | – | – | · | ?
Cc1ccc(C)c(C(=O)N(Cc2nc(-c3ccc(Cl)cc3)no2)C(C)C)c1 | – | – | – | – | – | 20.6µM
CC1CCCN(CCCNC(=O)c2ccc3c(c2)N(Cc2cccc(Cl)c2)C(=O)c2ccccc2S3(=O)=O)C1 (stereo not given) | – | · | · | · | · | ·
COc1cc(C(=S)N2CCOCC2)ccc1OS(=O)(=O)c1ccc(NC(C)=O)cc1 | – | – | – | – | – | 12µM
CCCn1c(SCC(O)c2cccc(OC)c2)nc2ccccc21 (stereo not given) | – | · | · | · | – | ·
Cc1onc(-c2ccccc2Cl)c1C(=O)NCc1ccccc1F | – | – | – | – | · | –
CCCCn1c(SCc2c(C)noc2C)nc2cc(S(N)(=O)=O)ccc21 | – | – | – | 18.4µM | ? | ?
COc1ccc(NC(=O)CCc2c(C)nn(-c3ccc(N4CCCCC4)nn3)c2C)cc1Cl | 2.1µM | · | · | · | · | ·
Cc1cc(C(=O)CN2C(=O)c3ccccc3C2=O)c(C)n1Cc1cccs1 | 0.849µM | 0.501µM | 0.398µM | ? | 14.1µM | ?
Cc1ccc(/C=N/c2sc3c(c2C(N)=O)CCCC3)o1 | 10.7µM | ? | 3.98µM | – | ? | ?
O=C(/C=C/NNC(=O)c1ccccc1)c1ccccc1 | ? | – | – | ? | – | ?
CCn1c(SCC(=O)NCCc2ccccc2)nnc1-c1cccs1 | – | – | – | – | – | –
